Assay results taken from PubChem BioAssay (NCI).
About 83,000 compounds went through this panel and 20% of them were active in at least one assay; those are over-represented in the sample as a whole.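 Method: cells in 96-well plates; compound added at one concentration; 48 h incubation; percent growth measured; values under 10 scored active.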 A number with no mark means an inactive call. The source made the active and inactive calls.

Legend:
Assay in all cases: NCI-60 one-dose screen, 48 h (100 = growth as untreated, 0 = no growth, -100 = all killed)
[1] = tested on: RPMI-8226 leukemia; conditions: 10 µM unless noted
[2] = tested on: OVCAR-8 ovarian; conditions: 10 µM unless noted
[3] = tested on: OVCAR-5 ovarian; conditions: 10 µM unless noted
[4] = tested on: OVCAR-4 ovarian; conditions: 10 µM unless noted
[5] = tested on: SK-OV-3 ovarian; conditions: 10 µM unless noted
[6] = tested on: IGROV1 ovarian; conditions: 10 µM unless noted
[7] = tested on: OVCAR-3 ovarian; conditions: 10 µM unless noted
[8] = tested on: HS 578T breast; conditions: 10 µM unless noted
[9] = tested on: NCI/ADR-RES ovarian; conditions: 10 µM unless noted
[10] = tested on: T-47D breast; conditions: 10 µM unless noted
[11] = tested on: BT-549 breast; conditions: 10 µM unless noted
[12] = tested on: MDA-MB-435 melanoma; conditions: 10 µM unless noted
[13] = tested on: SW-620 colon; conditions: 10 µM unless noted
[14] = tested on: MCF7 breast; conditions: 10 µM
[15] = tested on: HCT-116 colon; conditions: 10 µM unless noted
[16] = tested on: HCC-2998 colon; conditions: 10 µM unless noted
[17] = tested on: KM12 colon; conditions: 10 µM unless noted

Structure (SMILES)	growth [1]	growth [2]	growth [3]	growth [4]	growth [5]	growth [6]	growth [7]	growth [8]	growth [9]	growth [10]	growth [11]	growth [12]	growth [13]	growth [14]	growth [15]	growth [16]	growth [17]
CN1C(=O)N(C)C2(c3ccccc3)OC(=S)NC12c1ccccc1 (stereo unspecified)	109%	100%	99.6%	96.1%	92%	103%	97.4%	108%	108%	95.4%	94.1%	103%	111%	91.8%	94.8%	106%	91.9%
CCOC(=O)c1ccc(N=Cc2sc(=O)[nH]c2O)cc1	101%	92.1%	102%	100%	91.6%	87.1%	103%	88.1%	96.8%	92.3%	101%	103%	100%	92%	107%	101%	103%
COc1ccc(CCN2C(=O)CCSC2=S)cc1	8.09% (active)	63.7%	98.1%	74.8%	102%	41.7%	9.45% (active)	87.7%	71.7%	62%	96.3%	4.04% (active)	21.9%	16.2%	17.1%	106%	0.314% (active)
COc1ccc(OC)c(N(CCN2C(=O)c3ccccc3C2=O)C(=O)CCl)c1	32.9%	65.6%	65.9%	-49.5% (active)	91.3%	-73.4% (active)	14.6%	52.6%	49.2%	95.4%	92.4%	81.5%	96.4%	78.8%	89%	111%	-11.3% (active)
COc1cc2cc3c(=O)n4c(cc5cc(OC)ncc54)c(=O)n3c2cn1	98%	112%	110%	114%	113%	95.8%	109%	104%	108%	95.2%	106%	110%	105%	95.4%	100%	106%	105%
Nc1ccc(-c2nc3cc(Oc4ccc(Oc5ccc6[nH]c(-c7ccc(N)cc7)nc6c5)cc4)ccc3[nH]2)cc1	101%	91.3%	113%	114%	98.7%	120%	122%	108%	103%	77.3%	105%	109%	98.4%	85.1%	97%	106%	104%
O=C1NC(=S)NC(=O)C1=Cc1cn(Cc2cn(Cc3cccc4ccccc34)nn2)c2ccccc12	104%	102%	89.6%	92.2%	111%	82.6%	102%	81.9%	96.5%	105%	101%	94.8%	93.4%	95.4%	106%	100%	97.2%
Nc1nc(N)c2c(n1)NC1(C=C(O)c3ccccc31)C1=C(N2)c2ccccc2C1=O (stereo unspecified)	107%	103%	116%	98.1%	121%	92.3%	113%	111%	107%	112%	112%	125%	99.4%	97.1%	101%	109%	109%
O=S(=O)(c1ccc(NC(=S)NC23CC4CC(CC(C4)C2)C3)cc1)N1CCCCC1	-11.6% (active)	82.9%	94.4%	86.4%	106%	94.3%	5.73% (active)	88.8%	88.2%	90.5%	93.8%	96%	55.8%	94.2%	50.5%	114%	24.7%
COc1ccc(-c2cn[nH]c2-c2cc(OC)c(OC)c(OC)c2)cc1OCc1ccccc1	8.45% (active)	40.1%	67.1%	50.1%	12.5%	44.8%	10.3%	6.1% (active)	-22.2% (active)	23.9%	60%	-61.8% (active)	26.6%	17.2%	17.6%	34.8%	14.7%
COC(=O)C1=C(C)NC(C)=C(C(=O)OC)C(N2C(=O)CCC2=O)C1 (stereo unspecified)	66.8%	88.7%	114%	79.4%	104%	99.3%	99.6%	107%	95.9%	93.9%	79.4%	81.7%	44.7%	69.6%	57.5%	105%	94.7%
COc1ccc(C2=Nn3c(NN)nnc3SC2)cc1	104%	96.4%	108%	101%	105%	96%	111%	96%	102%	96.1%	108%	103%	112%	91.4%	112%	111%	101%
CCOC(=O)c1sc(-c2ccc(OS(=O)(=O)c3ccccc3[N+](=O)[O-])c(C=O)c2)nc1C	37.2%	56.5%	73.6%	33%	117%	3.88% (active)	23.5%	96.3%	61.6%	28.4%	47.7%	78.4%	36.8%	20.8%	13.6%	111%	96.2%
CCOC(=O)C1(C(=O)OCC)N=C(c2ccccc2)C=C1c1ccccc1	61.6%	87.2%	97.8%	81.6%	105%	92.4%	86.9%	94.9%	76.5%	62.2%	97.9%	103%	93.3%	79.5%	78.4%	105%	93.6%
O=C(Nc1ccc(-c2nc3cc4ccccc4cc3[nH]2)cc1)c1cccc(Br)c1	23%	7.87% (active)	73.7%	63.7%	43.8%	33.2%	25.9%	83.5%	39.2%	54%	47.9%	30%	26.9%	27.5%	64.6%	33.1%	39.8%
CN1CCN(Cc2ccc(C(=O)Nc3cncc(C#Cc4cnc(N)c5ccccc45)c3)cc2C(F)(F)F)CC1	-41.4% (active)	-17.8% (active)	-44% (active)	-44.5% (active)	35.2%	-47.4% (active)	-74.1% (active)	-35.4% (active)	-25.4% (active)	-10.5% (active)	72%	-89.2% (active)	-66.3% (active)	-68.3% (active)	-84.5% (active)	-52.6% (active)	-70.4% (active)
O=C(NCCCN1CCC(N2CCCCC2)CC1)C1=Cc2cc(Br)ccc2OC1	30.3%	19%	77%	45.5%	86.4%	33.3%	48.6%	55.8%	38.9%	44.8%	90%	51.3%	56.2%	25.5%	37%	20.4%	12.4%
COc1ccc(/C=C2\NC(=O)NC2=O)cc1O	101%	98.5%	108%	98.8%	103%	107%	116%	109%	102%	100%	94.1%	94.7%	109%	100%	89.3%	107%	102%
